A selection: hits, their analogues and other compounds. The true share with any hit is near 0.78%.
RECQ1 inh = RECQ1 (human) helicase inhibition; RECQ1 DNA unwinding, red fluorescence kinetic read; Potency, µM (titrated, usually from 57.3 µM), for inactives: at the highest dose activity, negative = inhibition, hits mostly inhibitors; actives 0.54% (n = 240,000); AID 2549;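 note: plate controls were vehicle for no effect and no enzyme for full effect; nearly all actives have a fitted effect of over 30% in size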
Target sequence (P46063 whole entry, looked up): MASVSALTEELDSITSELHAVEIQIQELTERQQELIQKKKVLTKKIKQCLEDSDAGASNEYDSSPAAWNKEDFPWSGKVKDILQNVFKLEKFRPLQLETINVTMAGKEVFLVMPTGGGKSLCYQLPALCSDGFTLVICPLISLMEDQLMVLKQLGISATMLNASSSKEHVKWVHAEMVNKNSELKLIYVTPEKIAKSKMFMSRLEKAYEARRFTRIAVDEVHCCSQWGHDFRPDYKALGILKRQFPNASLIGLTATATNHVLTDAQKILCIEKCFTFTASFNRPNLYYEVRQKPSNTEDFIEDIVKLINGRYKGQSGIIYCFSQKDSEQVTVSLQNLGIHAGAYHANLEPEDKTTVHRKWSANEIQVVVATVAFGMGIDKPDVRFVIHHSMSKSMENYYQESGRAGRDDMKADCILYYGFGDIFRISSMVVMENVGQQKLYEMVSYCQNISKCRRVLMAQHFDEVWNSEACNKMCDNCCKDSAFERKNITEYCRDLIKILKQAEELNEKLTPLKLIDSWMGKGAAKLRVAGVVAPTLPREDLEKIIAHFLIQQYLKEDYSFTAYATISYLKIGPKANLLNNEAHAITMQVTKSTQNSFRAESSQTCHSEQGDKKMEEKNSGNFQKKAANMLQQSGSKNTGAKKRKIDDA
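50 nM RECQ1T1 preincubated 15 min with compound in Tris pH 8.0 buffer with MgCl2, DTT, Tween-20 and 2.5 ug/ml poly(dI-dC); started with 200 nM TAMRA/BHQ-2 forked duplex and 2 mM ATP. Unwinding read as fluorescence (525/598 nm), two reads 2 h apart.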
APE1 inh-1 = blocks human APE1 abasic DNA cleavage. P27695. recombinant APE1, TAMRA/BHQ-2 abasic DNA cleavage fluorescence. Potency, µM (top dose mostly 65.8 µM), for inactives: top-dose activity change, negative = inhibition, actives largely listed as inhibitors. actives 0.35% (n = 350,000);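 note: plate controls were vehicle for no effect and reference inhibitor for full effect; nearly all actives have a fitted effect of over 55% in size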
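Incision of a quenched TAMRA/BHQ-2 THF abasic-site duplex (50 nM) by 0.75 nM APE1, after 15 min compound preincubation, measured as fluorescence increase over three 60 s reads. Values normalized to buffer, DMSO and NSC13755 control wells.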
L3MBTL1 inh = blocks human L3MBTL1; actives 0.66% (n = 230,000); AlphaScreen L3MBTL1–H3K9me1 peptide binding; Potency, µM (highest dose often 57.1 µM), for inactives: top-dose activity, negative = inhibition, most hits filed as inhibitors; note: nearly all actives have a fitted effect of over 60% in size
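L3MBTL1 (50 nM) pre-complexed 30 min with biotinylated H3(1-15)K9me1 peptide (75 nM), then compounds added for 30 min at room temperature; AlphaScreen streptavidin donor/nickel chelate acceptor beads (10 ug/mL final) read after 30 min dark incubation.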
BLM inh = inhibitors of human Bloom syndrome helicase BLM | Potency, µM (titrated, usually from 56.1 µM), inactives show at the top dose activity change, negative = inhibition, actives largely listed as inhibitors | actives 0.2% (n = 350,000) | P54132 | AID 2528 | recombinant BLM DNA unwinding, fluorescence dequenching;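 note: plate controls were vehicle for no effect and no enzyme for full effect; nearly all actives have a fitted effect of over 35% in size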
DNA dye displace = counter-screen for APE1 inhibitors: DNA dye displacement; actives 7% (n = 480); DNA fluorescent dye displacement counterscreen, fluorescence; Potency, µM (doses to about 28.5 µM), for inactives: top-dose activity change, negative = inhibition, usual class: inhibitors; AID 2564; shares compounds with APE1 inh-1;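 note: loss of thiazole orange fluorescence as the dye is displaced from duplex DNA; 0% = ThO with dsDNA and no compound and -100% = ThO without dsDNA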
Endo IV inh = blocks E. coli endonuclease IV DNA cleavage; shares compounds with APE1 inh-1; E. coli Endo IV, fluorogenic AP-site DNA cleavage; actives 4% (n = 560); Potency, µM (top dose mostly 27.1 µM), for the others: top-dose activity change, negative = inhibition, hits mostly inhibitors;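 note: plate controls were uninhibited enzyme wells for no effect and no enzyme buffer wells for full effect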
APE1 inh-2 = confirmation of inhibitors of human APE1 endonuclease. shares compounds with APE1 inh-1. purified APE1, fluorogenic abasic-site DNA cleavage. Potency, µM (titrated, usually from 57.1 µM), for the others: at the top dose activity change, negative = inhibition, actives largely listed as inhibitors. actives 44% (n = 750); note: nearly all actives have a fitted effect of over 30% in size
APE1 FP inh = APE1 (human) DNA binding inhibition, fluorescence polarization. Potency, µM (titrated, usually from 28.5 µM), for the others: top-dose activity, negative = inhibition, hits mostly inhibitors. shares compounds with APE1 inh-1. APE1 binding to TAMRA-labelled double-stranded DNA, fluorescence polarization displacement. actives 7% (n = 480)
Active calls of the source: *; i = inactive; ? = inconclusive; nt = no result given; ! = repeats disagree; [ ] = another dose, or the depositor's remark. Calls come from the whole dose curve; as a rule, active = well fitted curve in the direction sought with a large enough effect; inconclusive = small, poorly fitted or top-dose-only effect, or another doubt; inactive = no such curve, though single readings can be large; an effect the other way counts as inactive or inconclusive. Unless noted, % is set by controls: 0 for no effect and ±100 for the full control effect; potency is the fitted concentration of half-maximal effect.

SMILES	RECQ1 inh	APE1 inh-1	L3MBTL1 inh	BLM inh	DNA dye displace	Endo IV inh	APE1 inh-2	APE1 FP inh
COc1ccc(-c2[nH]n(-c3ccc([N+](=O)[O-])cc3)c(=O)c2C=NCc2ccc(F)cc2)cc1	-10%	30%	-5%	1%	nt	nt	nt	nt
CC(C)C[C@@H](C=O)NC(=O)[C@H](CC(C)C)NC(=O)[C@H](CC(C)C)NC(=O)OCc1ccccc1	i	-8%	nt	nt	nt	nt	nt	nt
CC(=O)N[C@H]1C(O[C@@H]2O[C@H](C[C@@H](O)[C@H]3O[C@@H](N4CCC(=O)NC4=O)[C@H](O)[C@@H]3O)[C@H](O)[C@H](O)[C@H]2NC(=O)/C=C/CCCCCCCCCCC(C)C)OC(CO)[C@@H](O)[C@@H]1O (some centres not stated)	-9%	7.9µM*	nt	-9%	103%[57.1 µM]	11%[57.1 µM]	2.5µM*	-57%[57.1 µM]
O=C(Nc1cc(C(=O)Nc2ccc(S(=O)(=O)O)cc2S(=O)(=O)O)cc(C(=O)Nc2ccc(S(=O)(=O)O)cc2S(=O)(=O)O)c1)Nc1cc(C(=O)Nc2ccc(S(=O)(=O)O)cc2S(=O)(=O)O)cc(C(=O)Nc2ccc(S(=O)(=O)O)cc2S(=O)(=O)O)c1	-1%	7.9µM*	nt	?	nt	?	2.5µM*	nt
NC(=O)Cn1c(=O)n(Cc2ccco2)c(=O)c2c3c(sc21)CCCCC3	?	?	?	?	?	3%	10µM*	?
COCCn1c(C)cc(C(=O)CSc2n[nH]c(N)n2)c1C	-23%	32µM*	14%[11.4 µM]	-14%	-1%	8%	-7%[24.4 µM]	-1%
Cc1nnc2ccc(-c3ccc(NS(=O)(=O)c4ccccc4)cc3)nn12	nt	19%	-2%	nt	nt	nt	nt	nt
CC1CC(C)CN(S(=O)(=O)c2ccc3c(c2)CCN3C(=O)CCC(=O)O)C1 (configuration not stated)	nt	-7%	nt	2%	nt	nt	nt	nt
Oc1ccc(CN2CCN(Cc3ccccc3)CC2)c2cccnc12	i	-3%	-2%	-3%	nt	nt	nt	nt
CCn1cc(C(=O)NCc2ccco2)c(=O)c2cc(F)c(N3CCN(C(=O)c4ccco4)CC3)cc21	-26%	?	26%[11.4 µM]	-22%	nt	nt	?	nt
CC[C@H](C)[C@H](NC(=O)[C@@H](NC(=O)CNC(=O)[C@@H](N)CC(C)C)[C@@H](C)O)C(=O)N1CCC[C@H]1C(=O)NCC(=O)O	0%	3%	nt	-1%	nt	nt	nt	nt
Cc1ccc(NC(=O)C2CCN(S(=O)(=O)c3ccc4[nH]c5c(c4c3)CCCCC5)CC2)cc1	nt	nt	nt	-10%	nt	nt	nt	nt
O=c1c(OC2OC(CO)C(O)C(O)C2OC2OC(CO)C(O)C(O)C2O)c(-c2ccc(O)cc2)oc2cc(O)cc(O)c12 (configuration not stated)	10µM*	8.9µM*	nt	-20%	1%	12%	?	-42%
COCCN=c1scc(-c2ccco2)n1/N=C/c1ccc(O)c(O)c1O	8.9µM*	8.9µM*	1.4µM*	10µM*	11µM*	22%	4.5µM*	14µM*
NC(=O)OC[C@@H]1[C@H](NC(=O)/C(=N/OCC(=O)O)c2csc(N)n2)C(=O)N1S(=O)(=O)O	nt	nt	nt	-9%	nt	nt	nt	nt
CC(=O)c1nn(-c2cccc(Br)c2)cc1C(=O)c1ccccc1	i	?	0%	-3%	-7%	7%	-7%[24.4 µM]	4%
O=C(Nc1nnc(C23CC4CC(CC(C4)C2)C3)s1)c1ccc(N2C(=O)CCC2=O)cc1	-17%	10µM*	?	-3%	nt	nt	-23%	nt
COc1cc(/C=C/C(=O)c2cccs2)cc(OC)c1OC	-18%	-10%	nt	-2%	nt	nt	nt	nt
O=C1CCC([N+](=O)[O-])C(c2ccc(Br)cc2)N1 (configuration not stated)	-10%	14%	8%	2%	nt	nt	nt	nt
COc1ccc(-c2cn3cccnc3n2)cc1NC(=O)c1ccc(Br)o1	?	-6%	4%	-1%	nt	nt	-25%	nt
CC(C)CCn1c(=O)c2sccc2n2c(CCCC(=O)NC(C)C)nnc12	nt	nt	nt	-1%	nt	nt	nt	nt
O=C1c2ccccc2C(=O)c2c([N+](=O)[O-])ccc(O)c21	4%	28µM*	-21%	-9%	?	-4%	14µM*	-19%
CN(C)C1C(=O)C(C(N)=O)=C(O)[C@@]2(O)C(=O)C3=C(O)c4c(O)ccc(Cl)c4C(O)[C@H]3C[C@@H]12 (some centres not stated)	14%	9%	nt	-13%	nt	nt	nt	nt
Cc1noc(NS(=O)(=O)c2ccc(NC(=O)c3ccc(Br)cc3)cc2)c1C	nt	nt	nt	0%	nt	nt	nt	nt
CCc1ccc(-n2nc(CO)c(C(=O)NCCOC)n2)cc1	nt	nt	nt	2%	nt	nt	nt	nt
SMILES	RECQ1 inh	APE1 inh-1	L3MBTL1 inh	BLM inh	DNA dye displace	Endo IV inh	APE1 inh-2	APE1 FP inh
Cc1ccn2c(Nc3ccc4c(c3)OCO4)c(-c3ccco3)nc2c1	nt	nt	nt	-7%	nt	nt	nt	nt
O=C(/C=C/c1ccccc1)c1cc(Br)ccc(=O)c1O	32µM*	?	nt	-19%	?	-1%	?	?
O=[N+]([O-])c1ccc(/C([O-])=C(/C(=S)NCc2ccco2)[n+]2ccccc2)cc1	-8%	8.9µM*	?	0%	1%	4%	?	?
CCCCCNc1oc(-c2cccc3ccccc23)nc1C#N	nt	-6%	nt	nt	nt	nt	nt	nt
Cc1nc(N=Nc2ccc(S(=O)(=O)O)cc2S(=O)(=O)O)c(COP(=O)(O)O)c(C=O)c1O	-3%	32µM*!	nt	-4%	nt	-1%[57.1 µM]	-6%	nt
COc1ccc(C2/C=C\CN(CC(C)C)C(C)C(=O)N2Cc2ccc(F)cc2)cc1 (configuration not stated)	-9%	-8%	nt	-9%	nt	nt	nt	nt
COC(=O)C/C=C1\c2ccccc2C(OC)C1C (configuration not stated)	-6%[11.5 µM]	5%[12.4 µM]	nt	2%[12.4 µM]	nt	nt	nt	nt
C[C@@H]1OC(OC2CC[C@@]3(C)C(CC[C@@]4(C)C3CC=C3C5CC(C)(C)CC[C@]5(C(=O)OC5OCC(O)[C@@H](O)[C@@H]5OC5O[C@@H](C)[C@H](O[C@H]6OC(CO)C(O)C(O)C6O)C(O)C5O)C(O)C[C@@]34C)C2(C)C)C(O)C(O)[C@H]1OC1OCC(O)C(O)[C@H]1O (some centres not stated)	-17%	28µM*	nt	0%	-1%[57.1 µM]	0%[57.1 µM]	32µM*	8%[57.1 µM]

Compound activity (PubChem BioAssay)
